S1P4 antag: blocks the human S1P4 receptor. O95977. S1P4-expressing cells, antagonist mode, reporter read-out. inhibition, % at 4.98 µM. 220,000 tested, 0.26% active. AID 1510; in the data active = inhibition above about 29%;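 note: 0% = wells stimulated with agonist and 100% = vehicle wells without agonist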
AI-2 QS mod: modulators of Vibrio harveyi AI-2 quorum sensing system. Vibrio harveyi JMH597 AI-2 luminescence/OD600 ratio, 9 h; active compounds read low; strain lacks LuxN and CqsS sensors; 0 = neutral-control median. activity change, % at 7.5 µM. 300,000 tested, 0.4% active; in the data active = activity change below about -75%, passing the limit was not always enough;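 note: luminescence divided by OD600 gain over 9 h not by final OD600 alone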
S1P4 ag: activates the human S1P4 receptor | S1P4-expressing cell line, agonist reporter assay | activation, % at 4.98 µM | 220,000 tested, 0.35% active | O95977; in the data active = activation above about 11%;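 note: 0% = DMSO vehicle and 100% = reference agonist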
S1P3 antagonist: antagonists of human S1P3 receptor; Q99500; CHO S1P3 NFAT-BLA reporter, FRET fluorescence, antagonist mode; inhibition, % at 4.98 µM; 170,000 tested, 0.27% active; AID 485;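 active = inhibition above the plate cutoff, the mean inhibition of test wells on that plate plus 3 SD, cut at about 28% in these data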;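 note: cells challenged with S1P at its EC80 of 0.8 µM; blue over green emission ratio from cleaved BLA substrate after 4 h stimulation; 0% = S1P-stimulated wells and 100% = unstimulated DMSO-only wells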
Target sequence (Q99500 whole entry, looked up): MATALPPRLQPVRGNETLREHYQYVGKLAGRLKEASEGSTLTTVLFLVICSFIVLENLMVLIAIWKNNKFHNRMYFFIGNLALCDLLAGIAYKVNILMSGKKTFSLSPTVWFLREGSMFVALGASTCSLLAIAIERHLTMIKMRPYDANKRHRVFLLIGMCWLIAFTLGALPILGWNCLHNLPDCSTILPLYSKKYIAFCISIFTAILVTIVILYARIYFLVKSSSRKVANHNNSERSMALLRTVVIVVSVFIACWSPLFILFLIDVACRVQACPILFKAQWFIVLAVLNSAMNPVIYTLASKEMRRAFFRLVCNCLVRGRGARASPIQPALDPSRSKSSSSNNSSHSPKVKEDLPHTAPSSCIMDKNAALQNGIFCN
Hsp70 act: transcriptional activators of Hsp70. HeLa Hsp70 promoter luciferase reporter, luminescence; scaled: vehicle 0, proteasome-inhibitor control 100%. activation, % at 10 µM. 200,000 tested, 0.04% active;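 active = activation above the mean across all tested compounds plus 3 SD, cutoff set per campaign, cut at about 5.5% in these data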;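 note: 100% = MG132 at 30 µM as the positive control and 0% = DMSO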
S1P4 antag cf: human S1P4 antagonism, confirmation; 520 tested, 71% active; inhibition, % at 4.98 µM; shares compounds with S1P4 antag; S1P4-expressing cell line, antagonist mode, reporter read-out; in the data active = inhibition above about 30%
S1P1 antagonist: blocks human S1P1, counter-screen for S1P4 antagonists | shares compounds with S1P4 antag | 520 tested, 37% active | cell-based S1P1 antagonist counterscreen, inhibition | inhibition, % at 4.98 µM; in the data active = inhibition above about 40%;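 note: receptor stimulated with S1P near its EC80; 0% = agonist stimulated wells and 100% = vehicle only wells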
The depositor's hits bear a star; . = not tested or not shown. The list is not random: actives were taken first. Their share in the collection is about 0.97%.

SMILES	S1P4 antag	AI-2 QS mod	S1P4 ag	S1P3 antagonist	Hsp70 act	S1P4 antag cf	S1P1 antagonist
N#CCCN1CCCc2cc(N=Nc3ccc(C(F)(F)F)cc3)ccc21	31*	25	-2	-7	.	85*	28
O=C(Nc1ccc(F)c(F)c1)C1CCN(S(=O)(=O)c2cccc3nonc23)CC1	.	24	.	.	.	.	.
Cc1ccc(-c2noc(-c3ccccc3C(=O)NCc3ccco3)n2)cc1	-2	-4	1	7	.	.	.
CSCCC1NC(=O)N(CC(=O)Nc2c(C(C)C)cccc2C(C)C)C1=O (stereo not drawn)	14	-4	-1	-6	0	.	.
COc1ccc(Cl)cc1-c1nc(-c2ccc(NC(=O)c3cccs3)cc2)no1	-8	23	-1	-5	0	.	.
O=C(COC(=O)CN1C(=O)COc2ccccc21)NC1CCCCC1	.	17	.	.	.	.	.
O=C1C(Nc2ccc(O)cc2)=C/C(=N/S(=O)(=O)c2cccs2)c2ccccc21	86*	10	4	-12	0	109*	94*
COc1ccc(CN(C(=O)c2oc3ccccc3c2C)C2CCS(=O)(=O)C2)cc1OC (stereo not drawn)	32*	.	1	7	0	-18	-2
O=C(CSc1nc2ccccc2c(=O)n1CCCO)NCc1ccccc1	-3	1	0	-6	0	.	.
CCOC(=O)c1cnc(SC2CC(=O)N(c3ccc(C)cc3)C2=O)nc1N (stereo not drawn)	44*	4	-2	.	0	14	16
Cc1ccc(C(=O)NC(C#N)=C(Cl)Cl)cc1	60*	-56	1	-10	2	110*	28
COc1ccc2c(c1OC)C(=O)OC2Nc1nc(-c2ccc([N+](=O)[O-])cc2)cs1 (stereo not drawn)	10	21	-1	1	.	.	.
CCC1(C)OC(=O)N(CCCn2ccnc2C)C1(C)O (stereo not drawn)	-20	7	1	.	0	.	.
O=C(c1cc2cc(Br)ccc2o1)N1CCN(c2ccccc2)CC1	.	6	.	.	.	.	.
O=c1c(Cl)c(Cl)cnn1Cc1ccc(F)cc1	60*	10	-4	-1	0	105*	31
CCc1ccc(OCC(=O)NC(NC(=S)Nc2ccc(Cl)cc2)C(Cl)(Cl)Cl)cc1 (stereo not drawn)	42*	4	0	5	0	0	-4
COc1ccc(Nc2cc(C)c3ccc(O)cc3n2)cc1	88*	34	0	-6	.	65*	30
Nc1cccc(-n2nncc2-c2ccc(Cl)cc2)c1	32*	24	-1	.	0	7	13
Cc1cc(-c2ccccc2)n(-c2ccccc2)n1	.	4	.	.	.	.	.
Cn1c(SCc2ccccc2)nnc1-c1ccc2c(c1)OCO2	-10	17	0	4	0	.	.
O=C1CN(C(=O)Cn2ncc(Cl)c(Cl)c2=O)c2ccccc2N1	38*	25	-4	4	0	117*	69*
CC1(C)O[C@@H]2C[C@H]3[C@@H]4C[C@H](F)C5=CC(=O)CC[C@]5(C)[C@H]4[C@@H](O)C[C@]3(C)[C@]2(C(=O)CO)O1	59*	19	-1	-18	0	0	17
COc1ccc(/C=N/Nc2nn3cnnc3c3ccccc23)cc1	30*	11	2	2	.	-9	-7
Cc1nccn1CCCN1C(=O)OC2(CCCCC2)C1(C)O (stereo not drawn)	32*	-1	-3	-6	0	2	0
C=CCS/C(N)=N\N=C\c1c(O)ccc2ccccc12	15	6	0	-5	.	.	.
SMILES	S1P4 antag	AI-2 QS mod	S1P4 ag	S1P3 antagonist	Hsp70 act	S1P4 antag cf	S1P1 antagonist
Cc1ccc(NC(=O)Cn2ccc([N+](=O)[O-])n2)cc1Cl	-6	17	-2	16	0	.	.
O=S(=O)(Nc1nc2ccccc2nc1NCC1CCCO1)c1cccc(Cl)c1 (stereo not drawn)	2	23	1	-6	.	.	.
Oc1ccc2ccccc2c1N=Nc1ccccn1	50*	23	-4	.	-1	78*	83*
Cc1cc(NC(=O)c2ccc([N+](=O)[O-])o2)ccc1NC(=O)c1ccco1	90*	-94*	-6	9	2	107*	58*
CC(C)(C)C(=O)Cn1ncc(Cl)c(Cl)c1=O	53*	19	-1	-1	0	78*	24
COC(=O)COc1ccc(S(=O)(=O)N2CCN(c3ccccc3F)CC2)cc1C	35*	20	0	-37	0	14	-9
CC(NC(=S)NCCc1ccccc1)C(c1cccs1)N1CCN(Cc2ccccc2)CC1 (stereo not drawn)	1	25	1	-2	0	.	.
CC1Cc2cccc3c(O)c(C(=O)c4nn[nH]n4)c(=O)n1c23 (stereo not drawn)	-13	20	1	5	0	.	.
CC(C)NC(=O)CSCc1c(F)cccc1Cl	57*	9	-1	.	0	-3	-6
COc1ccc(C2OCC3(CO2)SC(=O)NC3=O)cc1 (stereo not drawn)	-9	27	0	-16	0	.	.
CCc1ccccc1NC(=O)Nc1ccc(F)cc1F	2	8	1	12	0	.	.
Cc1cccc(NC(=O)CC2C(=O)NCCN2C(=O)Nc2ccc(Cl)cc2)c1 (stereo not drawn)	.	16	.	.	.	.	.
O=C1/C(=C/c2ccc(O)cc2)SC(=S)N1CC1CCCO1 (stereo not drawn)	30*	12	2	-13	.	5	6
Cn1nc(-c2ccc(Cl)cc2)nc2c(=O)n(C)c(=O)nc1-2	90*	-77*	-9	.	0	110*	88*
CC1=CC(C)(C)Nc2ccc(OC(=O)c3ccco3)cc21	30*	31	1	-26	0	56*	30
Cc1ccc(NC(=O)C(=O)NCC2CCCO2)cc1 (stereo not drawn)	79*	17	-2	-21	0	-8	-12
COC(=O)COc1ccc(S(=O)(=O)N2CCCCCC2)cc1C	.	15	.	.	.	.	.
COc1ccc(NC(=O)Cn2nnc(-c3ccccc3N)n2)cc1OC	-19	9	1	-1	0	.	.
O=C(c1cccs1)C1CCCN(Cc2nc(Cc3ccccc3F)no2)C1 (stereo not drawn)	-24	-4	1	1	0	.	.
C=CCn1c(C)c(C(C)=O)c(N2CCCC2)nc1=S	13	15	3	-45	0	.	.
CCOc1ccc(NC(=O)c2ccccn2)cc1	-16	10	1	-7	-1	.	.
O=C(Nc1nc2ccccc2n1CCN1CCCC1)c1ccc(Cl)cc1	-1	.	-1	-9	0	.	.
COCCCNC(=O)CCn1c(=O)c2ccccc2n(Cc2cccc([N+](=O)[O-])c2)c1=O	-13	34	0	-9	0	.	.
S=c1sc2c(Cl)ncnc2n1-c1ccccc1	32*	7	-1	-9	0	121*	86*
COc1ccc(-n2ncc(Cl)c(Cl)c2=O)cc1	95*	16	0	2	1	118*	57*

Screening data: PubChem, several laboratories
